Out of some 5,500 compounds screened, about 2,000 (36%) were called active. About 18% were inconclusive and are not listed. This is one part of the list. A number with no mark means an inactive call. No stated cut-off is given here; in the data, active means normalized growth mostly below about 0.91 (no sharp cut-off); inconclusive means no clear call, values can overlap the other calls; inactive means mostly above about 0.92.
Assay: chemical genetic growth profiling, strain panel (AID 1159580);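 further: tested at 20 µM; growth read once vehicle control cultures reached saturation at 30 °C; 1 = growth at the plate median or of vehicle wells; lower values mean less growth of the strain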
Conditions: growth OD

SMILES: N#Cc1c(N)oc(-c2ccco2)c1-c1ccco1
- normalized growth (S. cerevisiae deletion strains, locus YAL013W, strain DEP1, active compounds read low): 0.893 (active)
- normalized growth (S. cerevisiae deletion strains, locus YBR229C, strain ROT2, active compounds read low): 0.975
- normalized growth (S. cerevisiae deletion strains, locus YDL101C, strain DUN1, active compounds read low): 0.968
- normalized growth (S. cerevisiae deletion strains, locus YDL134C, strain PPH21, active compounds read low): 0.947
- normalized growth (S. cerevisiae deletion strains, locus YDR150W, strain NUM1, active compounds read low): 0.937
- normalized growth (S. cerevisiae deletion strains, locus YEL061C, strain CIN8, active compounds read low): 0.947
- normalized growth (S. cerevisiae deletion strains, locus YGR078C, strain PAC10, active compounds read low): 0.948
- normalized growth (S. cerevisiae deletion strains, locus YGR229C, strain SMI1, active compounds read low): 0.994
- normalized growth (S. cerevisiae deletion strains, locus YHR030C, strain SLT2, active compounds read low): 0.415 (active)
- normalized growth (S. cerevisiae deletion strains, locus YHR087W, strain rtc3, active compounds read low): 0.97
- normalized growth (S. cerevisiae deletion strains, locus YJR043C, strain POL32, active compounds read low): 0.943
- normalized growth (S. cerevisiae deletion strains, locus YJR075W, strain HOC1, active compounds read low): 0.949
- normalized growth (S. cerevisiae deletion strains, locus YKL190W, strain CNB1, active compounds read low): 0.992
- normalized growth (S. cerevisiae deletion strains, locus YLR039C, strain RIC1, active compounds read low): 0.981
- normalized growth (S. cerevisiae deletion strains, locus YLR058C, strain SHM2 (second series), active compounds read low): 0.961
- normalized growth (S. cerevisiae deletion strains, locus YLR085C, strain ARP6, active compounds read low): 0.626 (active)
- normalized growth (S. cerevisiae deletion strains, locus YLR262C, strain YPT6, active compounds read low): 0.999
- normalized growth (S. cerevisiae deletion strains, locus YML094W, strain GIM5, active compounds read low): 0.875
- normalized growth (S. cerevisiae deletion strains, locus YMR219W, strain ESC1, active compounds read low): 0.969
- normalized growth (S. cerevisiae deletion strains, locus YMR263W, strain SAP30, active compounds read low): 0.917
- normalized growth (S. cerevisiae deletion strains, locus YNL153C, strain GIM3, active compounds read low): 0.987
- normalized growth (S. cerevisiae deletion strains, locus YNL298W, strain CLA4 (second series), active compounds read low): 0.888
- normalized growth (S. cerevisiae deletion strains, locus YNL322C, strain KRE1, active compounds read low): 0.962
- normalized growth (S. cerevisiae deletion strains, locus YNR030W, strain Alg12, active compounds read low): 0.903
- normalized growth (S. cerevisiae deletion strains, locus YOL006C, strain TOP1, active compounds read low): 0.913
- normalized growth (S. cerevisiae deletion strains, locus YPL055C, strain LGE1, active compounds read low): 0.789 (active)
- normalized growth (S. cerevisiae deletion strains, locus YPL241C, strain CIN2, active compounds read low): 0.873
- normalized growth (S. cerevisiae deletion strains, locus YPR135W, strain CTF4, active compounds read low): 0.694
- normalized growth (S. cerevisiae strains, strain wild type, active compounds read low): 0.984
